Laboratory results reported in PubChem BioAssay.
Values without a mark were called inactive. Activity calls are given as the source filed them.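 How the source made its calls, unless noted: active means inhibition above 50%; inactive means the rest.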

assay: antimalarial activity against Dd2 strain (AID 2302;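 active means growth inhibition above 50% at the single 2 µM test dose, taken to imply half-maximal potency below 2 µM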;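 further: 0% = DMSO untreated growth and 100% = chloroquine plus artemisinin killed control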); details: P. falciparum Dd2 in RBCs, LDH growth readout, 72 h; at 2 µM; active compounds read high

SMILES | growth inhibition
OCCNc1nc(Nc2ccc(Cl)cc2)nc2ccccc12 | 99% (active)
C[C@H](Cc1ccc(OCCCCCCOc2ccc(C[C@@H](C)NC[C@H](O)c3cccc(Cl)c3)cc2)cc1)NC[C@H](O)c1cccc(Cl)c1 | 99% (active)
Cc1sc(CNCCCNc2cc(=O)c3ccccc3[nH]2)c(I)c1C | 48%
Cc1cccc2[nH]c(-c3cccc(-c4cccc(NC(=O)C(C)CN(C)C)c4)c3)nc12 (stereo unspecified) | 97% (active)
CN1CCN(Cc2cc3cc(NC(=O)/C=C/c4cccc(Cl)c4)ccc3s2)CC1 | 72% (active)
CCc1ccc(-c2cnc(N)c3cc(-c4ccnc(N)n4)ccc23)cc1 | 70% (active)
CCCN=CNc1cc(-c2csc(N=C(N)N)n2)cc([N+](=O)[O-])c1 | 1%
CCOc1cc(Cc2cnc(N)nc2N)cc(OCC)c1OCCCCC(=O)OC | 0%
Cc1ccc(-n2c(Cc3cccc4ccccc34)nnc2SCCC#N)c(C)c1 | 98% (active)
CC(Nc1cc(-c2ccccn2)nc(-c2ccccn2)n1)c1ccccc1 (stereo unspecified) | 98% (active)
CS(=O)(=O)CCOCc1ccc(-c2ccc3ncnc(Nc4ccc(OCc5cccc(F)c5)c(Cl)c4)c3c2)o1 | 43%

assay: HepG2 cytotoxicity, primary screen, cytotoxicity control for P. falciparum antimalarial project, cell-based, ATP luminescence (AID 2303); details: HepG2 viability, 24-48 h, at 10 µM, active compounds read high;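 further: 0% = DMSO wells and 100% = digitonin-killed cells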

SMILES | inhibition
NCCCNc1ccc(-c2ccc(NC(=O)Nc3cc(C(F)(F)F)ccc3F)cc2)cn1 | -3%
O=C(NCCN1CCC(c2ncc(-c3ccccc3)o2)CC1)c1ccc(NC(=O)c2ccc(Cl)cc2)cc1 | 32%
O=C(c1cc(C(=O)Nc2ccccc2F)c(=O)n(-c2ccccc2F)c1)c1cc(Cl)ccc1O | 2%
CCN1CCC(N(Cc2ccc(-c3ccc(C(F)(F)F)cc3)cc2)C(=O)Cn2c(CCc3cccc(F)c3F)cc(=O)c3c2CCC3)CC1 | 49%
Cc1ccc(NC(=O)c2ccc(N3CCC(c4ccccc4C)CC3)nc2)cc1 | 49%
Cc1ccc2[nH]c3c(c2c1)CC(C(=O)NCCC(C)C)NC31CCN(Cc2ccccc2)CC1 (stereo unspecified) | 15%
CCc1cc2c3c(N)nc(N)nc3ccc2n1CC | 62% (active)
CN(C)CCOc1cc(NC(=O)Nc2ccc(-c3ccccc3)cc2Cl)ccc1I | 25%
CN1CCCC1CCOc1ccc2c(c1)N(C(=O)Nc1cc(Br)cc(C(F)(F)F)c1)CC2 (stereo unspecified) | 13%
CN1CCN(c2ccnc3cc4ccccc4cc23)CC1 | 11%
CC(=Nc1ccc(Cl)c(Cl)c1)N(C)C | -6%
CN1CCCc2cc(NC(=O)C=Cc3ccc(-c4ccc(F)cc4F)o3)ccc2C1 | 5%
Cn1cncc1CCN(Cc1ccc(-c2ccc(C(F)(F)F)cc2)cc1)C(=O)Cn1c(SCc2cccc(F)c2F)cc(=O)c2ccccc21 | 24%
Cc1cc(NC(=O)Nc2ccc(N(C)C)cc2)c2cc(Cl)ccc2n1 | -4%
CC(CN1CCN(C)CC1)C(=O)Nc1cccc(-c2cccc(-c3nc4ccccc4[nH]3)c2)c1 (stereo unspecified) | 23%
Cc1ccccc1N1CCN(c2ccc(C(=O)Nc3ccccc3)cc2)CC1 | 22%
OCCN1CCN(Cc2ccc(-c3ccc(-c4nc5ccc(C(F)(F)F)cc5[nH]4)s3)cc2)CC1 | 65% (active)
NC(N)=NCCCN(Cc1ccccc1)c1ccc(Cl)cc1 | -9%
O=[N+]([O-])c1cccc(S(=O)(=O)N2CCN(CC(O)COc3ccc(-c4ccccc4)cc3)CC2)c1 (stereo unspecified) | 11%
COc1ccc(-c2cccc(NC(=O)c3ccc(Cl)cc3)c2)cc1CNC(C)C | 53% (active)

SMILES | inhibition
c1cc2c3c(cccc3c1)NC(CCCCCCCCC1=Nc3cccc4cccc(c34)N1)=N2 | 14%
CCc1ccc(C(=O)Nc2cccc(CN3CCCN(Cc4ccc(O)cc4)CC3)c2)cc1 | 11%
c1ccc(COc2ccccc2COc2ccccc2-c2ccc3cccnc3n2)cc1 | -6%
O=S(=O)(Nc1ccc(CCN2CCC(N3CCCCC3)CC2)cc1)c1ccc2ccccc2c1 | 44%
Cc1cccc(CNc2nc(C)cc(N[C@@H](Cc3ccccc3)C(=O)NCCOc3ccccc3)n2)c1 | 28%
Cc1cc(C(F)(F)F)n2nc(C3CCN(Cc4cc(C)c(O)c(C)c4)C3)cc2n1 (stereo unspecified) | 34%
CC1(C)CN(CCC2CCC(NC(=O)/C=C/c3ccccc3F)CC2)Cc2ccc(C#N)cc21 (stereo unspecified) | -1%
NC(N)=NCCCCN(Cc1ccccc1)c1ccccc1 | -4%
Cc1cc(N(C)CCCN2CCCCC2)nc(Nc2ccc(Cl)cc2)n1 | 7%
OCCNc1nc(Nc2ccc(Cl)cc2)nc2ccccc12 | 30%
C[C@H](Cc1ccc(OCCCCCCOc2ccc(C[C@@H](C)NC[C@H](O)c3cccc(Cl)c3)cc2)cc1)NC[C@H](O)c1cccc(Cl)c1 | 99% (active)
Cc1sc(CNCCCNc2cc(=O)c3ccccc3[nH]2)c(I)c1C | -10%
Cc1cccc2[nH]c(-c3cccc(-c4cccc(NC(=O)C(C)CN(C)C)c4)c3)nc12 (stereo unspecified) | 16%
CN1CCN(Cc2cc3cc(NC(=O)/C=C/c4cccc(Cl)c4)ccc3s2)CC1 | 54% (active)
CCc1ccc(-c2cnc(N)c3cc(-c4ccnc(N)n4)ccc23)cc1 | 37%
CCCN=CNc1cc(-c2csc(N=C(N)N)n2)cc([N+](=O)[O-])c1 | 12%
CCOc1cc(Cc2cnc(N)nc2N)cc(OCC)c1OCCCCC(=O)OC | -12%
Cc1ccc(-n2c(Cc3cccc4ccccc34)nnc2SCCC#N)c(C)c1 | 0%
CC(Nc1cc(-c2ccccn2)nc(-c2ccccn2)n1)c1ccccc1 (stereo unspecified) | 61% (active)
CS(=O)(=O)CCOCc1ccc(-c2ccc3ncnc(Nc4ccc(OCc5cccc(F)c5)c(Cl)c4)c3c2)o1 | 1%
